Compound activity from PubChem BioAssay.
A selection: hits, their analogues and other compounds. The true share with any hit is near 1.2%.
Akt phos inh = HTS Assay for Inhibitors of Akt Phophorylation: Primary Screen; Neuro2A IGF-stimulated pAkt S473 HTRF, 20 min; stronger effect = lower value; activity change, % for hits at 50 µM; 0.32% of 360,000 active; in the data active means activity change below about -80%; inconclusive means mostly about -51% to -80%; further: on the % scale 0 is the no-effect control and ±100 the full control effect
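Single-point screen (50 µM final compound) in Neuro2A cells stimulated 20 min with 6 nM IGF at 37 deg C. After lysis, Ser473-phosphorylated Akt read by HTRF (ex 330 nm, em 615/665 nm) as the 665/615 ratio.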
RXFP1 antagonist = qHTS Assay for Antagonists of the Relaxin Receptor RXFP1; Relaxin receptor 1 (Homo sapiens), Q9HBX9; HEK293-RXFP1, relaxin-stimulated cAMP HTRF, 30 min; stronger effect = lower value; activity change, negative = inhibition, % at 57.5 µM; 0.59% of 350,000 active;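 active means activity change of -60% or lower, but not beyond a set lower limit; inconclusive means change between -60% and -40%, or beyond the set limit; inactive means change above -40%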; further: on the % scale 0 is the no-effect control and ±100 the full control effect
Target sequence (Q9HBX9 whole entry, looked up): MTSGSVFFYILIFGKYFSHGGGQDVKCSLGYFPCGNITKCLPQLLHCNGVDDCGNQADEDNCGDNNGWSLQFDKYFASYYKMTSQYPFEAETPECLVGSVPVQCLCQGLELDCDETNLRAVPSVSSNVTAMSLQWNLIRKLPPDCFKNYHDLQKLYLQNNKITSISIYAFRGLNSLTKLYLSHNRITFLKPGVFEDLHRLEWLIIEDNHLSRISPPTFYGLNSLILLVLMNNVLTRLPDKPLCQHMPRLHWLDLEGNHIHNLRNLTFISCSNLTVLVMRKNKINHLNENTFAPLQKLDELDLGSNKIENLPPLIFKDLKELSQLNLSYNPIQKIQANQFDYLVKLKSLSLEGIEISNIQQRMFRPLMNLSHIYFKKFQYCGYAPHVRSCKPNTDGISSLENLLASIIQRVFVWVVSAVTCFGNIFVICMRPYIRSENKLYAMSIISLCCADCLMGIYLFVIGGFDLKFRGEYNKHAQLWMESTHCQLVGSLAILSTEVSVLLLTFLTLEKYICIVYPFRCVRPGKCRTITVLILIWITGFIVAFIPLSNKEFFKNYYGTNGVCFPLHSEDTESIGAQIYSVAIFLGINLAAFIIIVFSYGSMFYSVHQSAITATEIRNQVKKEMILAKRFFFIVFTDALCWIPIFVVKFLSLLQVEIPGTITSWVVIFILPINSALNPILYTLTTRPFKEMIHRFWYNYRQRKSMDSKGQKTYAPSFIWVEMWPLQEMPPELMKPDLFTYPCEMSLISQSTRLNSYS
RXFP1 agonist = qHTS Assay for Agonists of the Relaxin Receptor RXFP1; Relaxin receptor 1 (Homo sapiens), Q9HBX9; HEK293T-RXFP1 cAMP TR-FRET, 30 min; response scale: percent of porcine relaxin response, buffer zero; Potency, µM (top dose mostly 57.5 µM), for inactives: at the highest dose activation, most hits filed as activators; 0.3% of 370,000 active; AID 2676, 2010; active means well fitted activation curve with a large enough effect; inconclusive means small, poorly fitted or top-dose-only effect; further: potency means the concentration at half of the fitted maximal effect; on the % scale 0 is the no-effect control and ±100 the full control effect; nearly all actives have a fitted effect of over 60% in size
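cAMP rise read by TR-FRET after 30 min, 37C compound exposure (up to 58 uM) in RXFP1-transfected HEK293 cells with Ro 20174 present. EC50 from Hill-equation fits, with 29 nM porcine relaxin as 100% and buffer as basal.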
gsp agonist = qHTS for Agonist of gsp, the Etiologic Mutation Responsible for Fibrous Dysplasia/McCune-Albright Syndrome: qHTS | gsp mutant cells, cAMP HTRF, 30 min | 0.13% of 340,000 active | Potency, µM (highest dose often 76.9 µM), inactives show at the top dose activation (cAMP increase), most hits filed as activators | AID 624287, 2012; active means well fitted activation curve with a large enough effect; inconclusive means small, poorly fitted or top-dose-only effect, or another doubt; inactive means no such curve, though single readings can be large or run the other way; cell line not stated here;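 further: phosphodiesterase inhibitor Ro 20-1724 added with compounds to block cAMP breakdown; potency means the concentration at half of the fitted maximal effect; nearly all actives have a fitted effect of over 60% in size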
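Cells stably selected in G418 were plated at 2000/well, grown 16-24 hr, then given compounds in DMSO with the PDE inhibitor […] (300 uM solution added) for 30 min at 37C; cAMP was read by HTRF.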
gsp antag = qHTS for Antagonists of gsp, the Etiologic Mutation Responsible for Fibrous Dysplasia/McCune-Albright Syndrome: qHTS. gsp-mutant cells, cAMP HTRF, 30 min. Potency, µM (top dose mostly 76.9 µM), for the others: at the highest dose activity change, negative = inhibition, hits mostly inhibitors. 0.4% of 340,000 active. AID 624288, 2012; calls by dose curve; cell line not stated here;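 further: intracellular cAMP measured with PDE inhibitor Ro 20-1724 present during compound exposure; potency means the concentration at half of the fitted maximal effect; on the % scale 0 is the no-effect control and ±100 the full control effect; nearly all actives have a fitted effect of over 65% in size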
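Cells in G418 medium, seeded 16-24 h, 37C; buffer exchange to DPBS + 1 mM CaCl2, 0.5 mM MgCl2, 0.05% BSA; cpds in DMSO + […] (300 uM stock), 30 min 37C; HTRF cAMP detection.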
The depositor's hits bear a star; i = inactive; u = inconclusive; x = no result given; [ ] = dose if it differs, or a comment.

SMILES | Akt phos inh | RXFP1 antagonist | RXFP1 agonist | gsp agonist | gsp antag
Cc1ccc(Nc2cc(C)nc3ccc(C)cc23)cc1 | i | -82* | 1% | 1% | 5%
Cc1ccc(S(=O)(=O)N2CCCC(C)C2)cc1 (centres undefined) | i | -4 | 0% | -14% | -3%
COc1ccc(C(=O)NNC(=O)c2ccccn2)cc1 | i | 12 | 0% | 11% | -6%
O=C(NCCCCCCNC(=O)c1ccccc1O)c1ccccc1O | i | -23 | 7% | -3%[15.4 µM] | 45µM*
COc1ccc2cc(CNCCOCCOCCNCc3ccc4cc(OC)ccc4c3)ccc2c1 | i | -89* | x | 3% | 19%
Cc1ccnc(Nc2nc(-c3ccc(Cl)cc3)cs2)c1 | i | -3 | 0% | u | 6%
COc1ccc(C(=O)Sc2ccc(Cl)cc2)cc1OC | -127%* | -10 | 0% | 16% | 1%[15.4 µM]
COC(=O)c1ccc(NC(=O)COc2ccc(C3C(C#N)=C(N)Oc4c3ccc3ccccc43)cc2OC)cc1 (centres undefined) | i | -6 | 2% | -1% | -9%
CS(=O)(=O)Nc1ccc(C2=NN(C(=O)C3CCCCC3)C(c3cccs3)C2)cc1 (centres undefined) | i | -21 | 0% | 10%[15.4 µM] | 25µM*
COc1ccc([N+](=O)[O-])cc1N(CC(O)CN(C)C)S(=O)(=O)c1ccccc1 (centres undefined) | i | x | 4% | -36% | 17%
CCOc1ccccc1CNS(=O)(=O)c1ccc2c(c1)CCCN2C(C)=O | x | -10 | 0% | x | x
Cc1cc2n(n1)C(c1ccc(O)cc1)Nc1ccccc1-2 (centres undefined) | i | 12 | 2% | u | -11%
CCOC(=O)C(=Cc1ccc(F)cc1)C(=O)OCC | x | x | 2% | x | x
CC(C)c1ccc2c(c1)C(N1CCNCC1)Cc1ccc(F)cc1S2 (centres undefined) | i | -72* | x | -2% | 16%
Cc1ccc(Nc2nc3nonc3[nH]c2=O)cc1Cl | i | -18 | 0% | 10% | 28µM*
Cc1c(C#N)c2ncn(CCCN(C)C)c(=O)c2n1-c1ccccc1 | i | -9 | 1% | 0% | 6%
COc1ccc(-c2nc3nc(C)cc(Nc4cccc(C(F)(F)F)c4)n3n2)cc1 | x | -2 | 32µM* | x | x
CCOC(=O)c1c(C)n(C)c2ccc(OCC(O)CN3CCN(C)CC3)cc12 (centres undefined) | i | x | 2% | 25% | 0%
CCCN(CC(=O)Nc1cccc(Br)c1)CC(=O)Nc1ccc(F)c(F)c1F | i | -6 | 1% | u | 50µM*
Cc1ccccc1OCCc1c(C)[nH]c(=S)[nH]c1=O | i | u | 1% | 11%[15.4 µM] | 26%
CC(C)CCn1nnnc1C(C(C)C)N1CCC(C(N)=O)CC1 (centres undefined) | -100%* | -24 | 0% | 15% | 7%
O=C(CN1CCCCC1)Nc1c2c(nc3ccccc13)N(c1ccccc1)CC2 | i | 48 | 25µM* | u | 12%
Cc1ccc(S(=O)(=O)NCCC(=O)NC(C)CCc2ccccc2)cc1 (centres undefined) | i | -62* | 0% | 1%[15.4 µM] | -6%
COc1ccc(C(=O)Nc2nc3ccccc3[nH]2)cc1 | i | -78* | 0% | 6% | -16%
COc1cccc(NC(=O)c2ccc(-c3nc(COc4ccccc4)c(C)o3)cc2)c1 | x | -8 | 1% | x | x
O=C(Nc1cccc(C(F)(F)F)c1)c1cc2c(=O)c3ccccc3oc2nc1C(F)(F)F | i | -13 | 1% | 0% | -1%
CCOC(=O)C1CCN(S(=O)(=O)c2ccc(Cl)cc2OC)CC1 | i | -1 | 2% | 11% | 19%
CC(=O)c1cccc(NC(=O)COc2cc3oc(=O)c(CC(C)O)c(C)c3cc2Cl)c1 (centres undefined) | i | -10 | 0% | 6%[15.4 µM] | 32µM*
O=C(Cc1ccccc1F)Nc1nc(-c2ccc(F)cc2)cs1 | i | -93* | -1% | -5% | -16%
CCOc1cccc(/C=N/NC(=O)c2cc(-c3cccn3C)n[nH]2)c1O | i | -77* | -3% | 1%[15.4 µM] | u
